Molecules are shown by their SMILES.

The experiment deals with T1, Methionyl-tRNA synthetase, putative (Leishmania donovani (strain BPK282A1)) (UniProt E9BF75).
T1 sequence (whole entry): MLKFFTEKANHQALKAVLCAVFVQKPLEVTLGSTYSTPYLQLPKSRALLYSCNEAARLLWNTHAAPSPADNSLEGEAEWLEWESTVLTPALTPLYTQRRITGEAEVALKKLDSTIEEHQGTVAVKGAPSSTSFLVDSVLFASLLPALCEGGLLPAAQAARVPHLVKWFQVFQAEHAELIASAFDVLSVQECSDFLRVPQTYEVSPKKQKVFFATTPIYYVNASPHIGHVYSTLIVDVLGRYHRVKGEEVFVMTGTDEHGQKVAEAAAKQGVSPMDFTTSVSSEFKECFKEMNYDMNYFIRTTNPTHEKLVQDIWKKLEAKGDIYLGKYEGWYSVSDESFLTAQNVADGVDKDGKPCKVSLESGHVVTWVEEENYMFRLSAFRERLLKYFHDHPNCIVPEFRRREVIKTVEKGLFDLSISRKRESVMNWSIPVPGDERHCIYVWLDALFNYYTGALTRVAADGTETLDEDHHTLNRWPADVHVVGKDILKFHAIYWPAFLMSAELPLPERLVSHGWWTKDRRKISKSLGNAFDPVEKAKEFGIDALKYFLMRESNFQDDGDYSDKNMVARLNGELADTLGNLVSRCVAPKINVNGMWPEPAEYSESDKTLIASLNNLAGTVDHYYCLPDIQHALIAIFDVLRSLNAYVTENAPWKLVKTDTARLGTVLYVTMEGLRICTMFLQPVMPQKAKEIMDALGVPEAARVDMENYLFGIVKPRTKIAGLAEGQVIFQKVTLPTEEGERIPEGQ
Kind of experiment: Leishmania donovani Methionine tRNA synthetase (LdMetRS):v7. Dose response assay. Type of experiment: functional. Further details: conc 80 nM, time 150 minutes.

The molecule `CCNc1cc(-c2ccccn2)nc(Nc2ccc(OC)cc2)n1` gave a PXC50 (MAX_EFFECT 22.3255814) of less than 4 and a PXC50 (MAX_EFFECT 23.54312354) of less than 4.
In the case of `Fc1ccc(CN2CCC(F)(F)C3(CCN(c4cnccn4)C3)C2)cc1` (stereo not drawn), the PXC50 reads like this: (MAX_EFFECT 10.88435374) less than 4; (MAX_EFFECT 11.21495327) less than 4.
The molecule `CCNc1nc(-c2ccc(C)cc2)cc(C(F)(F)F)n1` showed a PXC50 (MAX_EFFECT 4.797979798) of less than 4 and a PXC50 (MAX_EFFECT 5.102040816) of less than 4.
As to `Cc1nc(NCCO)c2c3c(sc2n1)CCC3`, the PXC50 is, setting by setting: (MAX_EFFECT 6.632653061) less than 4; (MAX_EFFECT 7.828282828) less than 4.
As to `Nc1noc2ccc(-c3cnc4ccc(NCc5ccccn5)nn34)cc12`, the PXC50 (MAX_EFFECT 7.291666667) was less than 4 and the PXC50 (MAX_EFFECT 11.84210526) was less than 4.
For the molecule `Cc1nc(NC(C)C(=O)O)c2c3c(sc2n1)CCCC3` (stereo not drawn), the PXC50 was less than 4 (MAX_EFFECT 7.035175879) and less than 4 (MAX_EFFECT 8.5995086).
Regarding `CCc1cc2c(NCc3ccccn3)nc(C)nc2s1`, the PXC50 is, setting by setting: (MAX_EFFECT 3.194103194) less than 4; (MAX_EFFECT 6.030150754) less than 4.
As to `CCCNc1nc(-c2ccc(C)cc2)cc(C(F)(F)F)n1`, the PXC50 by setting is: (MAX_EFFECT 6.21761658) less than 4; (MAX_EFFECT 10.10638298) less than 4.
Take `COCCNc1nc(-c2ccccn2)nc2sc3c(c12)CCCC3`: the PXC50 is, setting by setting: (BOTTOM 1.822787583, HILLSLOPE 1.291311311, MAX_EFFECT 71.49122807, TOP 102.6012048) 4.27; (BOTTOM -5.083400143, HILLSLOPE 1.043102409, MAX_EFFECT 66.66666667, TOP 106.555572) 4.25.
For the molecule `CC(=O)N1CCN(c2ccc3ncc(-c4ccc5onc(N)c5c4)n3n2)CC1`, the PXC50 reads like this: (MAX_EFFECT 15.77608142) less than 4; (MAX_EFFECT 16.66666667) less than 4.
With `Cc1nc(N2CCN(c3ccccc3O)CC2)c2c3c(sc2n1)CCC3`, the PXC50 (BOTTOM -0.0879, HILLSLOPE 1.043556985, MAX_EFFECT 58.82352941, TOP 100.0) was found to be 4.16 and the PXC50 (BOTTOM -4.305210646, HILLSLOPE 1.068745934, MAX_EFFECT 61.20218579, TOP 100.0) worked out at 4.17.
Regarding `CC1CCN(c2nc3c(c(C(F)(F)F)n2)CCCCC3)CC1`, the PXC50 is, setting by setting: (MAX_EFFECT 8.396946565) less than 4; (MAX_EFFECT 11.83879093) less than 4.
Regarding `CC(C)C[C@H](N)COc1ccc(-c2ccccc2)c(F)c1`, the PXC50 reads like this: (MAX_EFFECT 23.6673774) less than 4; (MAX_EFFECT 25.46583851) less than 4.
For the molecule `CCc1nc(N2CCCC2C(=O)O)c2c3c(sc2n1)CCC3` (stereo not drawn), the PXC50 is less than 4 (MAX_EFFECT 9.836065574) and less than 4 (MAX_EFFECT 11.76470588).
`Cc1nc(N[C@@H](CC(C)C)C(=O)O)c2c3c(sc2n1)CCCC3`: the PXC50 by setting is: (MAX_EFFECT 23.93617021) less than 4; (MAX_EFFECT 24.87046632) less than 4.
Consider `Cc1nc(N2CCC(N)C2)c2ccsc2n1` (stereo not drawn), for which the PXC50 is, setting by setting: (MAX_EFFECT 4.663212435) less than 4; (MAX_EFFECT 6.914893617) less than 4.
Regarding `Cc1nc(N[C@@H](Cc2ccccc2)C(=O)O)c2c3c(sc2n1)CCCC3`, the PXC50 was less than 4 (MAX_EFFECT 23.48484848) and less than 4 (MAX_EFFECT 27.55102041).
Take `Cc1nnc(NCC2(c3ccccc3)CCOCC2)c(C#N)c1C`: the PXC50 was less than 4 (MAX_EFFECT 7.981220657) and less than 4 (MAX_EFFECT 16.48148148).
`Cc1nc(N(C)CCC(=O)O)c2cc(-c3ccccc3)sc2n1`: the PXC50 by setting is: (MAX_EFFECT 10.96256684) less than 4; (MAX_EFFECT 15.76086957) less than 4.
Turning to `Nc1cc(C(=O)O)c(Cl)cc1Cl`, the PXC50 reads like this: (MAX_EFFECT 6.695464363) less than 3; (MAX_EFFECT 9.69581749) less than 3.
Take `Cc1nc(NCCCS(N)(=O)=O)c2c(-c3cccs3)csc2n1`: the PXC50 is less than 4 (MAX_EFFECT 6.297229219) and less than 4 (MAX_EFFECT 6.870229008).
Turning to `Cc1cc(C)n(-c2nc(N3CCCC3)c3c4c(sc3n2)CCCC4)n1`, the PXC50 reads like this: (MAX_EFFECT 18.42105263) less than 4; (MAX_EFFECT 18.75) less than 4.
Turning to `NCc1ccc(Cl)cc1Cl`, the PXC50 reads like this: (MAX_EFFECT 13.60691145) less than 3; (MAX_EFFECT 15.77946768) less than 3.
For the molecule `CCOC(=O)c1sc2nc(C)nc(NC3CCN(C4CC4)CC3)c2c1C`, the PXC50 was less than 4 (MAX_EFFECT 19.59798995) and less than 4 (MAX_EFFECT 24.32432432).
With `Nc1noc2ccc(-c3cnc4ccc(NCCN5CCS(=O)(=O)CC5)nn34)cc12`, the PXC50 reads like this: (MAX_EFFECT 6.106870229) less than 4; (MAX_EFFECT 10.52631579) less than 4.
Regarding `Cc1ccc(-c2cc(C(F)(F)F)nc(NCCCN(C)C)n2)cc1`, the PXC50 (MAX_EFFECT 7.446808511) was less than 4 and the PXC50 (MAX_EFFECT 8.808290155) was less than 4.
Consider `CN(C)C(=O)N1CCN(c2ccc3ncc(-c4ccc5onc(N)c5c4)n3n2)CC1`, for which the PXC50 was less than 4 (MAX_EFFECT 21.88295165) and less than 4 (MAX_EFFECT 25.43859649).
With `CC(C)C[C@H](N)COc1ccc(Cl)cc1-c1ccno1`, the PXC50 is less than 4 (MAX_EFFECT 6.832298137) and less than 4 (MAX_EFFECT 8.742004264).
Turning to `Nc1noc2ccc(-c3cnc4ccc(NCc5cccnc5)nn34)cc12`, the PXC50 was less than 4 (MAX_EFFECT 15.26717557) and less than 4 (MAX_EFFECT 15.78947368).

Values taken from ChEMBL document CHEMBL3988442, “University of Dundee, Small-Polar-MMV Screening Library” (2021).
